Screening data: PubChem BioAssay, several laboratories
In the library only some 3.4% were active in any assay of this set; here they are far more common.
hgDAF12 agonist: H. glycines DAF-12 receptor agonists, primary screen, cell-based, luminescence, HEK293, GAL4 fusion, UAS-luciferase. Nuclear hormone receptor DAF-12 (Heterodera glycines), GAL4 fusion. actives 1.8% (n = 370,000). activation, % at 6.8 µM. HEK293 GAL4-hgDAF12 UAS-luciferase reporter, agonist luminescence; normalized to butyrate control;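 active = activation above a cutoff set at the mean of all screened compounds plus 3 SD, cut at about 10% in these data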
ssDAF12 agonist: S. stercoralis DAF-12 nuclear receptor activators, primary screen, cell-based, luminescence, HEK293, GRIP1 co-expression, lit1-tk-luc; Nuclear hormone receptor DAF-12 (Strongyloides stercoralis); HEK293 ssDAF-12/GRIP1 lit1-tk-luc reporter; % of 3 µM dafachronic acid response; activation, % at 6.8 µM; actives 1% (n = 370,000); AID 652126, 2013;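 active = activation above the mean over all tested compounds plus 3 SD, cut at about 0.9% in these data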
NF-kB neuron act: activators of NF-kB expression in neurons, primary screen, cell-based, HTS. human neuronal cells, NF-kB reporter expression; hits give high values. fold change at 12.5 µM. actives 1.6% (n = 190,000). AID 1239, 2008; in the data active = fold change above about 3.3
hcDAF-12 act: H. contortus DAF-12 nuclear receptor activators, primary screen, cell-based, luminescence, HEK293, lit1-tk-luc reporter | actives 1.4% (n = 370,000) | HEK293 hcDAF-12 lit1-tk-luc reporter; 0% DMSO, 100% Δ7-dafachronic acid | activation, % at 6.8 µM;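 active = activation above the mean of all tested compounds plus 3 SD, cut at about 5.5% in these data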
APP 5'UTR act: activators of APP 5'UTR luciferase reporter, primary screen, SH-SY5Y cells; SH-SY5Y APP 5'UTR luciferase reporter, luminescence; zero percent = DMSO vehicle wells; activation, % at 2 µM; actives 1% (n = 190,000); AID 1276, 2008;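 active = activation above a set limit, based on mean plus 3 SD of controls, cut at about 140% in these data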
LXR ag: LXR agonists, Gal4 luciferase reporter, confirmation, counter-screen for hcDAF-12 agonist project, cell-based, luminescence, HEK293, H. contortus campaign. 3,400 tested, under 10 active. shares compounds with hcDAF-12 act. HEK293 Gal4-LXR tk-luc reporter, 24 h; normalized: DMSO 0%, positive control 100%. activation, % at 6.8 µM;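 active = mean percent activation of the reporter above a cutoff set as the average over tested compounds plus their standard deviation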
Target sequence (P55055 whole entry, looked up, the tested form may be a part): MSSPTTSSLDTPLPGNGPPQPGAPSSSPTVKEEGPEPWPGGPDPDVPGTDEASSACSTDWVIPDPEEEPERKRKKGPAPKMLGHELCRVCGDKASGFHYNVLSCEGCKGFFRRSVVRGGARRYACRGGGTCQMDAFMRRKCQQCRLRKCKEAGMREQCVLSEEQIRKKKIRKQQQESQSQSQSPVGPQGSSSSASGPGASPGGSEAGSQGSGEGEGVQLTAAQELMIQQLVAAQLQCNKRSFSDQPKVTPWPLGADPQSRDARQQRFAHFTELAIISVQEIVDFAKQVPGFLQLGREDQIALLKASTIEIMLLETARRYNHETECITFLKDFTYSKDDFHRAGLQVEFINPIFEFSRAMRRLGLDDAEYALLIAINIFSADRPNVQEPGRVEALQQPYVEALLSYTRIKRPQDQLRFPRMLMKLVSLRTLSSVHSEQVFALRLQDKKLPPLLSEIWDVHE
hcDAF12 ag: H. contortus DAF-12 receptor agonists, confirmation, cell-based, luminescence, HEK293, lit1-tk-luc, triplicate; shares compounds with hcDAF-12 act; activation, % at 6.8 µM; HEK293 hcDAF-12 lit1-tk-luc reporter; % of Δ7-dafachronic acid response; actives 61% (n = 3,400);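 active = mean activation across triplicate tests above the threshold derived from the earlier primary screen, cut at about 5.5% in these data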
Each line names hits and unclear results; the compound was inactive in the other large screens (follow-up assays come after a bar, where shown).

N/C(=N\OC(=O)c1cccc(Br)c1)c1ccccn1	ssDAF12 agonist 1.4, hcDAF-12 act 17 (no result: NF-kB neuron act, APP 5'UTR act) | LXR ag inactive | hcDAF12 ag 12
Cc1csc(NC(=O)C2COc3ccccc3O2)n1 (centres undefined)	hcDAF-12 act 7.0, APP 5'UTR act 148.8 | LXR ag inactive | hcDAF12 ag inactive
CC(C)c1cc(C(=O)Nc2ccc3c(c2)OCO3)no1	ssDAF12 agonist 2.0, NF-kB neuron act 6.4, hcDAF-12 act 12, APP 5'UTR act 145 | LXR ag inactive | hcDAF12 ag 7.9
CCCCNCCOCCOc1ccc(C)cc1Br	none
C=CCN1C(=O)[C@@H](CC(=O)NCCCC)[C@]2(C(=O)OCC)CCCCC/C=C/12	none (no result: NF-kB neuron act, APP 5'UTR act)
O=C(NC1CCCCN(Cc2cccc(Cl)c2)C1=O)c1c(F)cccc1F (centres undefined)	none (no result: NF-kB neuron act, APP 5'UTR act)
COC(=O)[C@]12C[C@H](CC(=O)NCc3ccccc3)C(=O)N(CCc3ccc(OC)c(OC)c3)C1=C[C@H](COCc1ccccc1)O[C@@H]2C	none (no result: NF-kB neuron act, APP 5'UTR act)
COCCCNC(=O)C(=O)C1C(=O)Nc2ccccc21 (centres undefined)	hcDAF-12 act 11 | LXR ag inactive | hcDAF12 ag inactive
Cn1c(SCC(=O)Nc2ccc(S(=O)(=O)Nc3nccs3)cc2)nc2sc3c(c2c1=O)CCCC3	none (no result: NF-kB neuron act, APP 5'UTR act)
O=c1oc(-c2ccccc2)nc2sc3c(c12)CCC3	none
CS(=O)(=O)N(Cc1ccc(Cl)cc1)c1ccc(C(=O)NCCSc2ccccn2)cc1	none
Cn1c(=O)c(/C=C/c2ccc(F)cc2)nc2ccccc21	hcDAF-12 act 10.0 | LXR ag inactive | hcDAF12 ag 9.9
COc1cc(/C=N\n2cnnc2)ccc1OCC(=O)Nc1ccc(C)cc1	none
COc1ccc(C(=O)CSc2nnc(-c3ccccc3)n2-c2ccc(Cl)cc2)cc1	none (no result: NF-kB neuron act, APP 5'UTR act)
Cc1ccc2c(c1)C1CS(=O)(=O)N(CC(C)C)C(=O)N1C2 (centres undefined)	none (no result: NF-kB neuron act, APP 5'UTR act)
O=C(O)CC/C(=C\c1cc([N+](=O)[O-])ccc1Cl)c1nc2ccccc2s1	hcDAF-12 act 8.8 | LXR ag inactive | hcDAF12 ag 7.9
O=C(Cc1ccccc1)N1CCC(Oc2cccnc2)CC1	none (no result: NF-kB neuron act, APP 5'UTR act)
COc1ccc(NC(=O)c2cn(-c3ccccc3)nc2-c2cc3ccccc3o2)cc1	none
CC(=O)c1cccc(N=Nc2c(C)[nH]c3ccccc23)c1	ssDAF12 agonist 1.4, hcDAF-12 act 6.7 | LXR ag inactive | hcDAF12 ag inactive
O=C(/C=C/c1cccs1)N1CCc2ccccc21	hgDAF12 agonist 28, ssDAF12 agonist 3.6, NF-kB neuron act 8.1, hcDAF-12 act 20, APP 5'UTR act 187 | LXR ag inactive | hcDAF12 ag 21
O=S(=O)(Nc1nc2ccccc2nc1N1CCN(c2ccccn2)CC1)c1ccc(Cl)cc1	none
Oc1ccc(C2CNCCc3c2cc(O)c(O)c3Cl)cc1 (centres undefined)	none (no result: NF-kB neuron act, APP 5'UTR act)
O=C(NC1=NCCS1)c1ccncc1	none
Fc1ccc(-n2nnc(-c3ccccc3Cl)n2)cc1	none (no result: NF-kB neuron act, APP 5'UTR act)
CCOC(=O)C1CCCN(C(=O)Cc2c(C(=O)O)[nH]c3ccccc23)C1 (centres undefined)	hcDAF-12 act 6.8 | LXR ag inactive | hcDAF12 ag inactive
COc1ccc(S(=O)(=O)Nc2ccncc2)c(C)c1C	none
c1ccc2sc(N3CCOCC3)nc2c1	none
CCOc1cc2c3c(c1)C1(C(=O)N3C(C)(C)CC2C)C(C#N)=C(N)N2C(=C1C#N)Nc1ccccc12 (centres undefined)	hcDAF-12 act 7.2 | LXR ag inactive | hcDAF12 ag inactive
Nc1nn(-c2ccccc2)c(N)c1N=Nc1ccccc1F	hgDAF12 agonist 17.7, ssDAF12 agonist 2.1, NF-kB neuron act 13.8, hcDAF-12 act 10.4, APP 5'UTR act 180.8 | LXR ag inactive | hcDAF12 ag 8.8
CC(=O)c1ccc2c3c(cccc13)C(=O)N(CCc1ccccc1)C2=O	ssDAF12 agonist 3.0, hcDAF-12 act 8.4 | LXR ag inactive | hcDAF12 ag 9.7
COC(=O)[C@]12C[C@H](CC(=O)NCC34CC5CC(CC(C5)C3)C4)C(=O)N(Cc3cccc4ccccc34)C1=C[C@H](C1CCCC1)O[C@@H]2C	none (no result: NF-kB neuron act, APP 5'UTR act)
Cc1cc(C(=O)CSc2nc(N)cc(=O)[nH]2)c(C)n1CC1CCCO1 (centres undefined)	none (no result: NF-kB neuron act, APP 5'UTR act)
COc1cccc(NC(=O)[C@H](Cc2ccccc2)NC(=O)[C@@H]2Cc3ccccc3CN2)c1	none (no result: NF-kB neuron act, APP 5'UTR act)
COc1ccc(S(=O)(=O)Nc2c(C(=O)O)[nH]c3ccccc23)cc1OC	ssDAF12 agonist 2.0, hcDAF-12 act 7.9 | LXR ag inactive | hcDAF12 ag inactive
N/C(=N\OC(=O)COc1ccccc1Cl)c1ccccn1	ssDAF12 agonist 1.1, NF-kB neuron act 7.3, hcDAF-12 act 6.9, APP 5'UTR act 201.4 | LXR ag inactive | hcDAF12 ag 8.0
Cc1ccc(NC(=O)Nc2ccccc2)cc1[N+](=O)[O-]	hcDAF-12 act 7.5 | LXR ag inactive | hcDAF12 ag inactive
Cc1occc1C(=O)N/N=C/c1ccc(N(C)C)cc1	hcDAF-12 act 7.3 (no result: NF-kB neuron act, APP 5'UTR act) | LXR ag inactive | hcDAF12 ag 7.2
COc1c(C(=O)Nc2nnc(C3CC3)s2)csc1Cl	ssDAF12 agonist 2.1, hcDAF-12 act 8.1 (no result: NF-kB neuron act, APP 5'UTR act) | LXR ag inactive | hcDAF12 ag 9.5
Cc1ccccc1-c1cc2c(nn1)-c1ccccc1C2=O	ssDAF12 agonist 1.5, hcDAF-12 act 7.2 | LXR ag inactive | hcDAF12 ag 6.2
C/C(=N\OC(=O)NC1CCCCC1)c1sc(-c2ccccc2)nc1C	none
C=CCN1C(=O)[C@H](CC(=O)NCc2cccc3ccccc23)[C@@]2(C(=O)OCC)CCCC=C12	none (no result: NF-kB neuron act, APP 5'UTR act)
Cn1nc(-c2ccc(Cl)cc2)c2cc(C(=O)NCCCN3CCOCC3)sc21	none (no result: hgDAF12 agonist, ssDAF12 agonist, hcDAF-12 act)
COc1ccc(/C=N\NC(=O)c2sccc2C)cc1Cn1nc(C)cc1C	hgDAF12 agonist 11, ssDAF12 agonist 1.2, hcDAF-12 act 7.2 (no result: NF-kB neuron act, APP 5'UTR act) | LXR ag inactive | hcDAF12 ag inactive
COC(=O)C1CN(Cc2ccc(Cl)cc2)CCS(=O)(=O)N1Cc1cn(Cc2ccc(F)cc2)nn1 (centres undefined)	none (no result: NF-kB neuron act, APP 5'UTR act)
COc1ccc(C=C2CCc3ccccc3C2=O)cc1	none (no result: NF-kB neuron act, APP 5'UTR act)
NS(=O)(=O)c1ccc(NC(=S)NCc2ccco2)cc1	hcDAF-12 act 7.2 | LXR ag inactive | hcDAF12 ag inactive
CC1(C)C=C2C(N(Cc3ccc4c(c3)OCO4)C(=N)N2C(=O)OCc2ccccc2)n2c(=O)n(-c3ccccc3)c(=O)n21 (centres undefined)	none (no result: NF-kB neuron act, APP 5'UTR act)
O=C(OCC(=O)c1c[nH]c2ccccc12)c1cc2ccccc2cc1O	hcDAF-12 act 8.0 | LXR ag inactive | hcDAF12 ag inactive
Nc1cccc(C2=Nc3cccc4cccc(c34)N2)c1	hcDAF-12 act 8.5 | LXR ag inactive | hcDAF12 ag 5.7
